MITF TRPM1 inh = inhibitors of MITF-driven TRPM1 promoter in melanoma cells | SK-MEL-5 TRPM1 promoter luciferase, 24 h | inhibition, % at 12.5 µM | 330,000 compounds, 0.83% hits;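 active = mean inhibition across replicates of 60% or more, whatever share of single replicates reaches that level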
ABHD5 PLIN5 PPI = blocks binding of human ABHD5 to perilipin-5; 360,000 compounds, 0.78% hits; inhibition, % at 4 µM; Q00G26+Q8WTS1; Split G. princeps luciferase complementation, luminescence, 4 h; AID 602281;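 active = inhibition above the mean inhibition across every tested compound plus 3 SD, cut at about 22% in these data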;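 also: 0% = DMSO only wells and the 100% control is not disclosed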
HIF-2a inh = blocks HIF-2a reporter activity; 786-0 RCC cells HIF-2a reporter, luciferase luminescence, overnight; inhibition, % at 18.8 µM; 360,000 compounds, 0.72% hits;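 active = inhibition of the luminescence signal of 40% or more relative to plate controls, in a single-dose primary screen at 18.75 µM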
Peg3 promoter = inhibitors of Peg3 promoter | 360,000 compounds, 1.7% hits | HeLa PEG-Prom luciferase reporter, luminescence, overnight | inhibition, % at 20 µM | AID 588405;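 active = inhibition of at least 50% at 20 µM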
KKLEB cytotox = CF airway cell cytotoxicity counter-screen | activity change (cytotoxicity), % at 5 µM | AID 602141 | KKLEB CF airway cells viability, ATPlite luminescence, overnight; active compounds read low; cells stimulated with P. aeruginosa culture filtrate | 360,000 compounds, 0.36% hits;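 active = corrected activity change at or below -50% at 5 µM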
CF NFkB inh = cystic fibrosis NF-kB activation inhibition; KKLEB NF-kB-GFP reporter, PAF-induced, GFP fluorescence overnight; inhibition, % at 5 µM; 360,000 compounds, 0.86% hits; AID 588850;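 active = at least 50% inhibition at 5 µM, scaled per plate between neutral and stimulator controls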;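 also: PAF is a Pseudomonas aeruginosa culture filtrate used as stimulus; plate controls were PAF-stimulated DMSO wells for no effect and unstimulated DMSO wells for full effect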
ABHD5-PLIN5 conf = ABHD5-PLIN5 interaction inhibition, confirmed; shares compounds with ABHD5 PLIN5 PPI; biochemical ABHD5-PLIN5 interaction, luminescence; inhibition, % at 4 µM; 2,200 compounds, 67% hits; AID 651612; in the data active = inhibition above about 23%;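 also: 0% = DMSO vehicle wells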
HNF4 split-luc = counter-screen for ABHD5-PLIN5 inhibitors: HNF4 split-luciferase. shares compounds with ABHD5 PLIN5 PPI. HNF4 dimerization, luminescence, biochemical. inhibition, % at 4 µM. 2,200 compounds, 77% hits;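 active = mean inhibition across replicate wells exceeding the computed hit threshold, cut at about 13% in these data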;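 also: light from luciferase halves that rejoin when HNF4 fusion proteins dimerize; 0% = DMSO only wells and the 100% control is not given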
Target sequence (P41235 whole entry, looked up, the tested form may be a part): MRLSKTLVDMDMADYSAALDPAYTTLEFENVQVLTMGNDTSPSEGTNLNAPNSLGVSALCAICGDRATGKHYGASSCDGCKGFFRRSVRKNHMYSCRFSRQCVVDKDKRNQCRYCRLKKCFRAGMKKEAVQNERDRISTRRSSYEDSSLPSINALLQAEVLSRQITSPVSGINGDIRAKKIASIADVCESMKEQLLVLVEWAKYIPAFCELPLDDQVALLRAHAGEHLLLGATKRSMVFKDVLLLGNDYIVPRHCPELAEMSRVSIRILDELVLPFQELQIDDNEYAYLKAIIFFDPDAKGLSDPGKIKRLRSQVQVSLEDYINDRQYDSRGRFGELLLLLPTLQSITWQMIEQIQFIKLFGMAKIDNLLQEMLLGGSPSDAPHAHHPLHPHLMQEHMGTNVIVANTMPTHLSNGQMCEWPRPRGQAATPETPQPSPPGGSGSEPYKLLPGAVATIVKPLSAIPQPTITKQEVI
* marks the source's active call; other numbers are inactive results; x = not tested or not shown. Shown are actives, neighbours in structure and some others; about 3.1% of the full set was active somewhere.

SMILES | MITF TRPM1 inh | ABHD5 PLIN5 PPI | HIF-2a inh | Peg3 promoter | KKLEB cytotox | CF NFkB inh | ABHD5-PLIN5 conf | HNF4 split-luc
CCOc1cccc2cc(-c3nnc(NCc4ccco4)s3)c(=O)oc12 | -64 | 48* | -197 | 34 | 6 | -5 | 29* | 35*
CCCCn1c(N)c(N(CC)C(=O)CCNC(=O)NC23CC4CC(CC(C4)C2)C3)c(=O)[nH]c1=O | 3 | -3 | 16 | -8 | 10 | -74 | x | x
CCc1ccc(NC(=O)COc2coc(CN3CCN(c4ccccc4)CC3)cc2=O)cc1 | 10 | -2 | -8 | 2 | -12 | 14 | x | x
Cc1ccc(OCCNc2cc(N3CCN(CCO)CC3)ccc2[N+](=O)[O-])cc1C | -12 | 31* | -11 | -5 | 0 | -4 | 5 | 14*
O=C(Cc1ccc(Cl)cc1)Nc1cccc(S(=O)(=O)N2CCCCC2)c1 | 14 | -10 | -2 | 19 | -6 | 2 | x | x
O=C(COC(=O)c1ccc[nH]c1=O)Nc1cc(S(=O)(=O)N2CCCCC2)ccc1Cl | 8 | 2 | 19 | 3 | 8 | 3 | x | x
CC1CC(C)CN(C(=O)c2ccc(-c3ccc([N+](=O)[O-])cc3)o2)C1 (stereo not given) | -73 | 28* | -78 | 33 | -18 | 11 | 15 | 3
COc1ccc(/C=N/NC(=O)CC#N)cc1Oc1nc(Cl)ncc1F | 10 | -1 | 4 | -2 | -12 | 16 | x | x
Cc1ccc(C2C3=C(CC(C)(C)CC3=O)N=C3c4ccccc4C(=O)C32)cc1 (stereo not given) | 1 | 28* | 30 | 32 | -3 | 24 | 58* | 69*
CCOC(=O)C1=C(C)NC2=C(C(=O)C(C(=O)OCC)C(c3ccco3)C2)C1c1ccccn1 (stereo not given) | 8 | 42* | 13 | 6 | 5 | 3 | 3 | 17*
CC(=NNC(=S)N1CCCCC1)c1ccccn1 | x | -14 | -88 | -14 | -4 | -18 | x | x
O=C1NC(=O)/C(=C\c2ccc(N3CCOCC3)o2)N1 | -1 | 68* | -12 | -10 | 2 | 5 | 42* | 94*
O=C(C[n+]1cccc(NC(=O)c2ccccc2)c1)c1ccc(NC(=O)c2ccccc2)cc1 | -7 | 24* | -12 | -5 | 1 | 9 | 14 | -2
CCn1c(=N)n(CC(=O)c2cccc([N+](=O)[O-])c2)c2ccccc21 | -50 | 0 | -276 | -236 | -10 | -32 | x | x
CC(=O)N/N=C/c1cc(C(C)(C)C)cc(/C=N/NC(C)=O)c1O | 22 | -2 | 15 | 14 | 23 | 29 | x | x
COc1c2c(c3c(c1OC)c(=O)c1ccccc1n3C)OCO2 | 9 | -41 | -10 | -13 | -6 | 9 | x | x
Cc1cc(Br)cn2c(Cc3ccsc3)c(-c3cccc(Cl)c3)nc12 | x | -11 | -10 | -13 | -12 | 12 | x | x
NC(=O)c1ccccc1NC(=O)COc1ccc(Cl)cc1 | -86 | 46* | -311 | -274 | -4 | 3 | 5 | -2
Cn1cc(C(=O)N/N=C/C(Br)=C/c2ccccc2)ccc1=O | 22 | 27* | -44 | -1 | -8 | -32 | 8 | 75*
Cc1ccc(-c2nc(N)c3c(-c4ccc(C)cc4)nn(C(C)(C)C)c3n2)cc1 | 12 | 7 | 2 | 1 | 1 | 3 | x | x
N#Cc1cc(N2CCCCC2)c([N+](=O)[O-])cc1C#N | -2 | 2 | 4 | 8 | -8 | -3 | x | x
N=c1n(CCN2CCOCC2)c2ccccc2n1CC(=O)c1cccc([N+](=O)[O-])c1 | 16 | 8 | -1 | 15 | -5 | -17 | x | x
O=c1[nH]c(/C=C/c2ccccc2Cl)c([N+](=O)[O-])c(=O)[nH]1 | -3 | 39* | 11 | -7 | 2 | -6 | 71* | 61*
O=C(Nc1cc(C(F)(F)F)ccc1N1CCCCC1)C1=COCCO1 | x | -3 | -11 | 8 | -11 | 5 | x | x
CC1CCCN(C(=O)C(C)Nc2cc(Cl)ccc2N2CCOCC2)C1 (stereo not given) | 27 | 8 | 15 | 17 | 10 | -3 | x | x
SMILES | MITF TRPM1 inh | ABHD5 PLIN5 PPI | HIF-2a inh | Peg3 promoter | KKLEB cytotox | CF NFkB inh | ABHD5-PLIN5 conf | HNF4 split-luc
Cc1ccc(CNC(=O)CCc2nnc(Cc3ccc(-c4ccccc4)cc3)o2)o1 | 4 | 28* | -12 | -26 | 5 | 7 | 10 | 5
CC(=O)Oc1ccc(N(C(C)=O)S(=O)(=O)c2ccc(C)cc2)c2ccccc12 | 22 | 2 | 2 | 4 | -21 | 38 | x | x
CCC1C/C(=C\c2cccnc2)C(=O)/C(=C/c2cccnc2)C1 (stereo not given) | 97* | 91* | 92* | 109* | -66* | 93* | 102* | 100*
COC(=O)CC1SC(=O)NC1=Nc1ccc(O)cc1 (stereo not given) | 8 | 6 | 7 | 10 | 10 | -12 | x | x
Cc1ccc(NCc2nc3ccccc3n2CCOc2ccccc2)cc1 | -73 | 26* | -100 | -62 | 4 | 15 | 6 | 2
CCCCCCn1c(=O)n2n(c1=O)[C@@H]1CN(S(=O)(=O)c3ccc(C)cc3)C[C@]1(O)[C@@H](OC(=O)NCc1ccccc1F)C2 | x | -12 | -3 | 23 | 14 | 3 | x | x
O=C1/C(=C\c2ccco2)NC(=S)N1c1ccccc1 | -28 | 25* | 2 | -10 | 12 | -22 | 30* | 44*
CCn1c(SC(C)C(=O)Nc2ccc3c(c2)OCCO3)nnc1C1CC1 (stereo not given) | -6 | -5 | -3 | 9 | 6 | -3 | x | x
C[C@@H]1CN([C@H](C)CO)C(=O)c2cc(NC(=O)Cc3ccccc3)ccc2O[C@H]1CN(C)Cc1ccc(Oc2ccccc2)cc1 | 1 | 0 | 9 | 21 | -5 | -9 | x | x
O=C(NC1CCCCC1)Oc1cc2oc(=O)sc2cc1Br | 15 | 43* | 18 | 15 | -2 | 7 | -21 | 42*
COC(=O)C/C=N/N=C1/NC(=O)/C(=C/C(=O)O)S1 | -1 | 26* | 15 | 7 | 0 | 2 | 22 | 19*
COc1ccc(-c2cc(=O)n(CCC#N)[nH]2)cc1 | -3 | 26* | 7 | 0 | 2 | -1 | -11 | -15
CCCCCNC(=O)C(c1cccc2ccccc12)n1c(=O)c(-c2ccco2)nc2ccccc21 (stereo not given) | x | 84* | 14 | x | x | x | 82* | 35*
Cc1ccc(S(=O)(=O)N2C[C@H]3n4c(=O)ccc(=O)n4C[C@H](OC(=O)Nc4cccs4)[C@@]3(O)C2)cc1 | x | 35* | 16 | -9 | -9 | 19 | 58* | 34*
Fc1ccc(COc2ccccc2CNCc2ccncc2)cc1 | 5 | -3 | 7 | 9 | -17 | 15 | x | x
O=[N+]([O-])c1c(Nc2ccc(O)cc2)cc(Cl)c2nonc12 | 96* | 58* | 95* | 103* | -76* | 103* | 83* | 101*
COc1ccc2oc(=O)c(-c3nnc(NCc4ccco4)s3)cc2c1 | -1 | 60* | -195 | -45 | 7 | -16 | 21 | 43*
Cc1cc(F)ccc1S(=O)(=O)Nc1ccccc1C(=O)Nc1ncn[nH]1 | -3 | -9 | 16 | 29 | 6 | -1 | x | x

Screens from PubChem.
